This passage reports outcome, Potency and PLD induction results from PubChem BioAssay (Tox21).

Test [1] is described as follows: qHTS assay to identify small molecule antagonists of the androgen receptor (AR) signaling pathway using the MDA cell line in the presence of 0.5 nM R1881 - cell viability counter screen (AID 1259242). Also: nearly all actives have a fitted effect of over 45% in size. The gist of the method:
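Counter screen for cytotoxicity run in the same wells as the AR antagonist reporter screen: MDA-kb2 cells were treated 16 hr with test compounds and 0.5 nM R1881, then live-cell protease activity was measured by fluorescence.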
A general note: Quantitative high-throughput screening tests each substance at several concentrations.

Test [2] in a line: qHTS assay to identify small molecule phospholipidosis (PLD) inducers (AID 1259344; active = well fitted curve in the direction sought with a large enough effect; an effect the other way counts as inactive or inconclusive). The gist of the method:
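Fluorescent phospholipid staining (LipidTOX Red) measured by automated microscopy in fixed HepG2 cells after 24 h treatment; nuclei counterstained with Hoechst 33342; amiodarone as reference inducer.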

The nature of test [3]: qHTS assay to identify small molecule HDAC inhibitors (AID 1259364). Also: top concentration of the series differs between compounds; nearly all actives have a fitted effect of over 45% in size. The gist of the method:
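Luminescence from a cell-permeant luminogenic class I/II HDAC substrate reports endogenous deacetylase activity in intact HCT-116 cells treated with compounds for 2 h.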

Test [4] in a line: qHTS assay to identify small molecule HDAC inhibitors - cell viability counter screen (AID 1259365). Also: series mostly up to about 92 µM; nearly all actives have a fitted effect of over 50% in size. The method, boiled down: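 To flag cytotoxic hits, 1,500 wild-type HCT-116 cells per well, plated the day before, receive test compounds for 2hr at 37 C before CellTiter-Glo reagent and a luminescence read.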
Test [5] can be described thus: qHTS assay to identify small molecule agonists of the sonic hedgehog signaling (Shh) pathway - cell viability counter screen (AID 1259366). Also: nearly all actives have a fitted effect of over 50% in size. The gist of the method: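 Fluorescence from CellTiter-Fluor reports live cells in this counter screen. NIH/3T3-derived Gli1-Luc reporter cells receive test compounds for 24hr at 37C; reagent goes in at 23hr.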
Test [6] can be described thus: qHTS assay to identify small molecule antagonists of the sonic hedgehog signaling (Shh) pathway - cell viability counter screen (AID 1259367). Also: nearly all actives have a fitted effect of over 55% in size. The gist of the method: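 Using CellTiter-Fluor, viability of Gli1-Luc reporter 3T3 cells is read by fluorescence in the wells used for the Shh luciferase assay. Treatment lasts 23 hr with conditioned medium, then reagent 1 hr at 37C.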

Test [7] is described as follows: qHTS assay to identify small molecule agonists of the sonic hedgehog signaling (Shh) pathway (AID 1259368; calls by dose curve;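 also: NIH/3T3-derived 3T3Gli1-Luc cells carrying a stable Gli1-driven firefly luciferase reporter; series mostly up to about 92 µM; nearly all actives have a fitted effect of over 15% in size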). The method, boiled down: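 3T3Gli1-Luc (NIH/3T3 clone, stable Gli1-Luc); 4 hr pre-incubation, then cpd in DMSO 24 hr, 37 C/5% CO2; luciferase reagent 30 min RT; luminescence.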
Test [8] concerns the target Estrogen receptor beta (Homo sapiens) (UniProt Q92731). As to the kind of experiment: qHTS assay to identify small molecule agonists of the estrogen receptor beta (ER-beta) signaling pathway (AID 1259377; active = well fitted activation curve with a large enough effect in the signal ratio in the repeat runs, not every such curve was filed as active; the % refers to the signal ratio). The gist of the method: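 Screening used GripTite ER-beta-UAS-bla cells held in 2% charcoal-stripped FBS medium. After overnight (16 hr) compound incubation at 37C, beta-lactamase activity was detected with a FRET substrate by fluorescence.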

The target is the same in test [9]. As to the kind of experiment: qHTS assay to identify small molecule antagonists of the estrogen receptor beta (ER-beta) signaling pathway (AID 1259378; active = well fitted inhibition curve with a large enough effect in the signal ratio in the repeat runs, not every such curve was filed as active; the % refers to the signal ratio). The method, boiled down:
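Antagonist mode: compounds added to beta-lactamase reporter HEK293T ER-beta-UAS cells stimulated with E2 (1nM final), 16 hr at 37C. LiveBLAzer B/G FRET substrate, 2 hours room temperature, fluorescence read-out.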

A short description of test [10]: qHTS assay to identify small molecule agonists of the androgen receptor (AR) signaling pathway in the presence of an antagonist - cell viability counter screen (AID 1259379).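 Also: MDA-kb2 human breast cancer cells carrying an MMTV luciferase reporter; series mostly up to about 92 µM; nearly all actives have a fitted effect of over 25% in size.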 The method, boiled down:
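Cells: MDA-kb2 (MMTV-luc, AR and GR elements), 3,000/well, 5 hr settle. Added: nilutamide 3.0uM final, then compounds (15 conc.). Incubation: 16 hr, 37C, no CO2. Read-out: CellTiter-Fluor, 1 hr, fluorescence.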

The nature of test [11]: qHTS assay to identify small molecule agonists of the estrogen receptor beta (ER-beta) signaling pathway - cell viability counter screen (AID 1259380). Also: nearly all actives have a fitted effect of over 30% in size. Also: potency is read from the fitted curve at half-maximal effect. The method, boiled down: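 HEK293T ER-beta-UAS-bla; 2% CS-FBS; 6 hr pre-plate, 16 hr cpd at 37C/5% CO2; LiveBLAzer read first, then CellTiter-Glo 30 min RT, luminescence.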
The nature of test [12]: qHTS assay to identify small molecule antagonists of the estrogen receptor beta (ER-beta) signaling pathway - cell viability counter screen (AID 1259382).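 Also: HEK293T cells carrying ER-beta-UAS-bla reporter stimulated with estradiol; series mostly up to about 92 µM; nearly all actives have a fitted effect of over 55% in size.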 The method, boiled down: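 Cells: ER-beta-UAS-bla HEK293T, 2,000/well, 2% CS-FBS, 6 hr settle. Cpd + E2 (1nM final), 16 hr, 37C/5% CO2. Bla FRET substrate 2 hr RT, then CellTiter-Glo 30 min RT, luminescence.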
The nature of test [13]: qHTS assay to identify small molecule agonists or antagonists of the thyroid stimulating hormone receptor (TSHR) signaling pathway - wild type cell line counter screen (AID 1259384; calls by dose curve). The gist of the method: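 Counter screen in untransfected Hek293: compounds (15-point titration, triplicate) plus phosphodiesterase inhibitor Ro20-1724 added after 18 h plating; 30 min RT. Intracellular cAMP via competitive d2/cryptate immunoassay, 1 h incubation.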

The target of test [14] is Thyrotropin receptor (Homo sapiens) (UniProt P16473). As to the kind of experiment: qHTS assay to identify small molecule antagonists of the thyroid stimulating hormone receptor (TSHR) signaling pathway (AID 1259385; calls by dose curve; also: nearly all actives have a fitted effect of over 20% in size). The method, boiled down: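 Antagonist mode: compound-treated TSHR-expressing HEK293 cells were stimulated with 1.5 ng/mL TSH (final) in presence of Ro20-1724 for 30 min at RT. HTRF cAMP detection after 1 h; each compound tested at 15 concentrations, triplicate.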

The nature of test [15]: qHTS assay to identify small molecule agonists of the estrogen receptor alpha (ER-alpha) signaling pathway in the presence of an antagonist - cell viability counter screen (AID 1259386).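 Also: series mostly up to about 92 µM; cells exposed to compounds for 22 h at 37 °C before the viability read; nearly all actives have a fitted effect of over 30% in size.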 The gist of the method: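 VM7Luc4E2, stripped-serum pre-culture 5 d; 24hr plating; +ICI-182,780 10.0nM final; cpds 15 conc, 22hr, 37C/5% CO2; CellTiter-Fluor added at 21hr, fluorescence 1hr later.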

Test [16] is described as follows: qHTS assay to identify small molecule antagonists of the sonic hedgehog signaling (Shh) pathway (AID 1259369; calls by dose curve; also: nearly all actives have a fitted effect of over 45% in size). The method, boiled down:
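3T3Gli1-Luc, conditioned-medium-stimulated, 24hr cpd, 37C/5% CO2; Gli1-driven firefly Luc luminescence after 30min RT with luciferase reagent. Cells plated 4hr before cpd.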

In test [17] the target is Estrogen receptor (Homo sapiens) (UniProt P03372). Nature of the test: qHTS assay to identify small molecule agonists of the estrogen receptor alpha (ER-alpha) signaling pathway in the presence of an antagonist (AID 1259383; calls by dose curve; also: top concentration of the series differs between compounds; nearly all actives have a fitted effect of over 15% in size). The method, boiled down: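 VM7Luc4E2, endog. ER-alpha + 4×ERE-luc; charcoal-stripped FBS, phenol red-free, 5 d; 24hr plating; +10.0nM ICI-182,780 (final); cpds 15 conc, 22hr, 37C/5% CO2; ONE-Glo luminescence.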

Unmarked numbers belong to inactive results. Records with an inconclusive call do not appear. Active and inactive are the calls of the source. Unless noted, calls follow the shape of the dose curve; as a rule, active = well fitted curve in the direction sought with a large enough effect in the repeat runs; inconclusive = weak or mixed curves; inactive = no such curve, though single readings can be large; an effect the other way counts as inactive or inconclusive.
% is scaled to controls: 0 for no effect and ±100 for the full control effect.

Sequence of Estrogen receptor (Homo sapiens) (P03372 whole entry, looked up): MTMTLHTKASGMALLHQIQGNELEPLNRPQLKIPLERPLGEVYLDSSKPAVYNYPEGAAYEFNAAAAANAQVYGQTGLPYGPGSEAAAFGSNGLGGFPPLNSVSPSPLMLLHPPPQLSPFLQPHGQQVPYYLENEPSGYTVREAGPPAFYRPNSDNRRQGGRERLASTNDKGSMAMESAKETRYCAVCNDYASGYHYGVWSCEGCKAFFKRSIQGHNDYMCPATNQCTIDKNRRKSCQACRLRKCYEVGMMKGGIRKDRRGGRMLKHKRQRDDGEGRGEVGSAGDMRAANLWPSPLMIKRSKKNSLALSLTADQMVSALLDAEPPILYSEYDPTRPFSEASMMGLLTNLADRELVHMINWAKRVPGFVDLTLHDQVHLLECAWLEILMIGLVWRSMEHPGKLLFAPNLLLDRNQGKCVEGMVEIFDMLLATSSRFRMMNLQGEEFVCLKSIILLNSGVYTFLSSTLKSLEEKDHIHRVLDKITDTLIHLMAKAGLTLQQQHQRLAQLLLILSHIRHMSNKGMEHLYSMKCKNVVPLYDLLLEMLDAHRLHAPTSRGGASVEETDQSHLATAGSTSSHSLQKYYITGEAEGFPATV
Sequence of Thyrotropin receptor (Homo sapiens) (P16473 whole entry, looked up): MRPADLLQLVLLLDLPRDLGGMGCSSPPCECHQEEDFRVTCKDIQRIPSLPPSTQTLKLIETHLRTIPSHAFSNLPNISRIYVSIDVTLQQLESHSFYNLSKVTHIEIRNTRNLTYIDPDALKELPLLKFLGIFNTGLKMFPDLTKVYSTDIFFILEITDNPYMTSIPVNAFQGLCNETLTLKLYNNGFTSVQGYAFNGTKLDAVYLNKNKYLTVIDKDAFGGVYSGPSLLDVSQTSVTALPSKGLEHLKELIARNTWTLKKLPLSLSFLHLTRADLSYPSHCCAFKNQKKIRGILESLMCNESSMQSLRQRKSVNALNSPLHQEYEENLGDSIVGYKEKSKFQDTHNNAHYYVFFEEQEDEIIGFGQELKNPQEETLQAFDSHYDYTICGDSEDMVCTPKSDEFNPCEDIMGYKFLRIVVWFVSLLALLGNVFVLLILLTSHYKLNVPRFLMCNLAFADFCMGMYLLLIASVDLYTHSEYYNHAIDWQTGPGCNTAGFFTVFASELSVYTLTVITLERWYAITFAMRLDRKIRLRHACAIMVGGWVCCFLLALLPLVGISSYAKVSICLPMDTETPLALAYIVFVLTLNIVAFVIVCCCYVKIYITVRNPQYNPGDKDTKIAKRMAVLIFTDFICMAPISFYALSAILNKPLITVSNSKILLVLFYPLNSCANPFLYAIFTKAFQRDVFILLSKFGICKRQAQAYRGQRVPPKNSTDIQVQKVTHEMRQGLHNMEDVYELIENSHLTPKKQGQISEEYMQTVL
Sequence of Estrogen receptor beta (Homo sapiens) (Q92731 whole entry, looked up): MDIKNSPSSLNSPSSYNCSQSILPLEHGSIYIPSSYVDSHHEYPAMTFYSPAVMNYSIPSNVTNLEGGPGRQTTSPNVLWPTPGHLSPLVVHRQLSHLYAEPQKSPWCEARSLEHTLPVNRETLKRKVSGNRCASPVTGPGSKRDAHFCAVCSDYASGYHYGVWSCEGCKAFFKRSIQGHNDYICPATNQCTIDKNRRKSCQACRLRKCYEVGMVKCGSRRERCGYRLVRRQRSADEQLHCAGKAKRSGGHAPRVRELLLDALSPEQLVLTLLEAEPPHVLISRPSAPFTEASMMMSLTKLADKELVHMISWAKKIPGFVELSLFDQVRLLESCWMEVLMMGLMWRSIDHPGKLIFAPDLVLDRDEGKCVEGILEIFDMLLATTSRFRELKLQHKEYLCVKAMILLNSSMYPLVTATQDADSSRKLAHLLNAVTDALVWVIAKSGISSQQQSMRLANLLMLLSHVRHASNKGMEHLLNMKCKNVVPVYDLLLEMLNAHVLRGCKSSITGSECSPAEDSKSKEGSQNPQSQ

In the case of `CCOC(=O)c1ccccc1O`, the result in test [1], in [2], in test [4], in test [8], in test [12] and in test [13] was inactive. Moreover, the Potency result in test [3], in test [5], in test [6], in test [7], in test [9] and in [10] was “inactive” each time. The Potency result in [11], in [14] and in test [15] was “inactive” each time.
`CCOc1ccc(NS(=O)(=O)c2ccc(N)cc2)nn1`: the outcome in test [1], in test [2], in [4], in test [8], in [12] and in test [13] was inactive. The Potency entry in test [3], in test [5], in test [6], in test [7], in [16] and in [10] was “inactive” throughout. In addition, the Potency result in test [11] and in test [15] was “inactive” throughout.
In the case of `CN(C)CC[C@@H](c1ccc(Cl)cc1)c1ccccn1`, the result in test [1], in test [4] and in [12] was inactive. The PLD induction in test [2] was 19.5% [at 1.53 µM]. The Potency entry in test [3], in test [5], in test [6], in [7], in test [10] and in test [11] was “inactive” in each case. Moreover, the Potency entry in [15] was “inactive”.
Turning to `CN1[C@@H]2CC[C@H]1CC(OC(=O)c1c[nH]c3ccccc13)C2` (stereo partly specified), the outcome in test [1], in test [2], in test [4], in [12] and in test [13] was inactive. Further, the Potency entry in test [3], in test [5], in test [6], in test [7], in test [9] and in test [10] was “inactive” throughout. Also, the Potency entry in test [11], in [14] and in test [15] was “inactive” throughout.
As for `CC(C)C1=CC2=CC[C@@H]3[C@](C)(CCC[C@@]3(C)C(=O)O)[C@H]2CC1`, the result in [1], in test [2], in test [4] and in test [12] was inactive. In addition, the Potency result in test [3], in test [5], in test [6], in [7], in test [16] and in test [10] was “inactive” in each case. Besides, the Potency result in test [17] and in [15] was “inactive” in each case. Moreover, in test [11], the Potency is 30.6 µM (active).
Regarding `NC/C=C/C(=O)O`, the result in test [1], in test [2], in [4] and in test [12] was inactive. In addition, the Potency result in test [3], in [5], in [6], in [7], in test [16] and in test [10] was “inactive” in each case. For the same compound, the Potency result in test [11], in [14] and in [15] was “inactive” throughout.
In the case of `CCC(=O)O[C@]1(C(=O)SCF)[C@H](C)C[C@H]2[C@@H]3C[C@H](F)C4=CC(=O)C=C[C@]4(C)[C@@]3(F)[C@@H](O)C[C@@]21C`, the result in test [1], in test [2], in test [4], in [12] and in test [13] was inactive. Also, the Potency result in test [3], in test [5], in test [6], in test [7], in [16] and in test [10] was “inactive” in each case. For the same compound, the Potency entry in test [11], in [17] and in test [15] was “inactive” in each case.
In the case of `CCOC(=O)[C@H](CCc1ccccc1)N[C@@H](C)C(=O)N1Cc2cc(OC)c(OC)cc2C[C@H]1C(=O)O`, the outcome in test [1], in test [2], in [4], in test [8] and in test [12] was inactive. The Potency result in test [3], in test [5], in test [6], in test [7], in test [16] and in test [9] was “inactive” throughout. The Potency result in [10], in test [11], in [17], in test [14] and in [15] was “inactive” each time.
Take `CC(CNC1CCCCC1)OC(=O)c1ccccc1` (stereo unspecified): the result in test [1], in test [2], in test [4], in [12] and in test [13] was inactive. Further, the Potency result in test [3], in [5], in [6], in [7], in test [16] and in [9] was “inactive” each time. The Potency result in [10], in test [11], in [17], in test [14] and in test [15] was “inactive” each time.
